HT1080 IDH1KD tx – HT-1080 IDH1 knockdown cell toxicity (counter line) | Potency, µM (titrated, usually from 46.1 µM), usual class: cytotoxic | HT-1080 IDH1 knockdown viability, ATP luminescence, 48 h | actives 2% (n = 360,000) | AID 686971
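In this qHTS, HT-1080 cells depleted of IDH1 are exposed for 48 h at 37 °C to compound titrations. Toxicity is scored from CellTiter-Glo luminescence, with DMSO as full viability and medium alone as none.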
HT1080-NT tox – kills 2HG-producing HT-1080-NT fibrosarcoma cells; HT-1080-NT fibrosarcoma viability, CellTiter-Glo ATP luminescence, 48 h; Potency, µM (top dose mostly 46.1 µM), actives largely listed as cytotoxic; actives 1.6% (n = 360,000);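 note: NT is the 2HG producing partner of a matched IDH1 knockdown line; nearly all actives have a fitted effect of over 55% in size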
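750 cells/well, RPMI + 5% FBS; 2 h settle, compound pin-transfer, 48 h at 37 degrees C. CellTiter-Glo 10 min RT, luminescence. Normalized to DMSO and media-only wells.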
DT40 TDP1 no CPT – qHTS for Inhibitors of human tyrosyl-DNA phosphodiesterase 1 (TDP1): qHTS in cells in absence of CPT; actives 15% (n = 420,000); Potency, µM (titrated, usually from 46.2 µM), hits mostly inhibitors; DT40 Tdp1-/- hTDP1 cells, no CPT, ATP luminescence, 48 h; note: nearly all actives have a fitted effect of over 55% in size
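Camptothecin absent (DMSO only). Human TDP1-complemented DT40 knockout cells, 400 cells/well, 37 °C for minimum 48 hr; ATP measured via CellTiter-Glo, 30 min dark incubation, luminescence.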
IL1B secr inh – blocks inflammasome-driven IL-1 beta release; THP-1 LPS/ATP IL-1B secretion, AlphaLISA, 16 h; stronger effect = lower value; actives 4.7% (n = 360,000); activity change, % at 57.5 µM; in the data active = activity change below about -50%; inconclusive = mostly about -30% to -49%
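THP-1 cells pretreated 1 hr with compounds (up to 57.5 uM final), then stimulated with LPS (250 ng/mL final) plus ATP (1.25 mM final); secreted IL-1B measured by AlphaLISA after 16 hr, decreased signal indicating inhibition.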
ALOX12 inh – ALOX12 (human) lipoxygenase inhibition. purified 12hLO, xylenol orange hydroperoxide absorbance. actives 1.1% (n = 580,000). Potency, µM (doses to about 108 µM), most hits filed as inhibitors. AID 1671190. P18054
Target sequence (P18054 whole entry, looked up): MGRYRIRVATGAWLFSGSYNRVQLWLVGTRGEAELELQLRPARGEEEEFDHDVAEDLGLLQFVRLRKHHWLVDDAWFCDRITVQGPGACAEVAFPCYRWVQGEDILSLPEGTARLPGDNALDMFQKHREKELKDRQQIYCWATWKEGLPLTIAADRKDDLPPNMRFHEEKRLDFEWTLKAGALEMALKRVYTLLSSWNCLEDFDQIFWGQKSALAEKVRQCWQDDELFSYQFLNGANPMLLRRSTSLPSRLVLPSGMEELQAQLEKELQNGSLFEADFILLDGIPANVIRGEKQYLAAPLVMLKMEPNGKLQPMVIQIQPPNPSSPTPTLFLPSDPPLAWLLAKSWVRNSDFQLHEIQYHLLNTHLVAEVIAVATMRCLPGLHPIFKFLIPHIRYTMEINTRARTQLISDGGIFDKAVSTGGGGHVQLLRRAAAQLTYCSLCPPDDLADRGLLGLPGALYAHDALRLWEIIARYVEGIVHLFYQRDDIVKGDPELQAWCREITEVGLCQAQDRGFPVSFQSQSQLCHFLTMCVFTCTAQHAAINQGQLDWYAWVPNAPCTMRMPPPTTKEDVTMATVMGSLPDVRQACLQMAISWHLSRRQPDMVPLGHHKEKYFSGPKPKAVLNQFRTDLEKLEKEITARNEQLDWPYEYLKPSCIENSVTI
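Hydroperoxide product was detected by ferrous iron/xylenol orange as the 573 to 405 nm absorbance ratio. Arachidonic acid at 40 uM (final) was turned over for 30 min at room temperature by 150 nM human 12hLO, pH 7.0 Hepes buffer, after 15 min compound preincubation.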
DT40 TDP1 CPT – growth inhibition of DT40 Tdp1-/-;hTDP1 cells with camptothecin (screen for TDP1 inhibitors); actives 12% (n = 420,000); Potency, µM (highest dose often 46.2 µM), hits mostly inhibitors; chicken DT40 Tdp1-/-;hTDP1 cells + 20 nM CPT, ATP luminescence, 48 h; note: nearly all actives have a fitted effect of over 55% in size
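Chicken DT40 Tdp1-/- cells complemented with human TDP1, 400 cells/well, exposed to compounds plus 20 nM camptothecin for at least 48 h at 37 C; viability read as ATP content by CellTiter-Glo luminescence.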
Numbers stand for hits; – = inactive; ? = inconclusive; · = no result given; [ ] = dose if it differs, or a comment. The sample as a whole holds a higher share of hits than the screen did. Unless noted, calls come from the whole dose curve; as a rule, active = well fitted curve in the direction sought with a large enough effect; inconclusive = small, poorly fitted or top-dose-only effect, or another doubt; inactive = no such curve, though single readings can be large; an effect the other way counts as inactive or inconclusive.

SMILES | HT1080 IDH1KD tx | HT1080-NT tox | DT40 TDP1 no CPT | IL1B secr inh | ALOX12 inh | DT40 TDP1 CPT
O=C(Nc1ccc2c(c1)OCCCO2)c1ccccc1SCc1cccs1 | · | · | · | · | 15.8µM | ·
COC(=O)[C@@]12C[C@@H](CC(=O)NCc3cccc4ccccc34)C(=O)N(Cc3ccco3)C1=CCC(C)(C)C2 | ? | ? | ? | -71 | ? | 21µM
CCOc1ccccc1N1CCN(CC(=O)Nc2ccc(C)cc2F)CC1 | · | · | · | · | – | ·
CN1CCN(c2ccc(S(=O)(=O)N3CCCCC3)cc2[N+](=O)[O-])CC1 | – | – | – | – | ? | –
O=C(/C=C/c1ccc(Cl)cc1)N(c1ccccn1)C1CCCCC1 | – | – | 21µM | -57 | – | ?
C/C(=N\NC(=O)C(=O)Nc1ccc(C)c(Cl)c1)c1ccncc1 | – | – | 2.3µM | – | – | 1.6µM
CCC(C(=O)Nc1cc(-c2nc3cccnc3s2)ccc1C)c1ccccc1 (stereo not drawn) | · | · | 21µM | · | – | ?
CCS(=O)(=O)NC(C)C(=O)O (stereo not drawn) | · | · | · | · | – | ·
N#Cc1ccc(Cl)cc1NC(=O)CNCc1cccs1 | – | – | – | – | – | –
CC(C)C(=O)N1CCC1(C)C(=O)Nc1ccc2cn[nH]c2c1 (stereo not drawn) | – | – | – | – | – | –
COc1ccc(S(=O)(=O)N(CC(=O)Nc2ccc(OC)cc2OC)c2ccc(Cl)cc2)cc1 | · | · | 26µM | · | – | 23µM
Cc1ccn2c(C(=O)N[C@H](Cc3ccccn3)C3CC(O)C3)nnc2n1 (stereo partly drawn) | · | · | · | · | – | ·
O=C(Nc1cccc(C(F)(F)F)c1)N[C@H]1CO[C@H]2[C@@H]1OC[C@@H]2n1nnnc1Oc1ccc(-n2ccnc2)cc1 | · | · | · | · | – | ·
CCCCN1C(C(=O)c2ccccc2)=C(OC(C)=O)c2ccccc2S1(=O)=O | · | · | 4.6µM | · | ? | 5.2µM
CN(C)/C=C/C(=C\C(=O)C(F)(F)F)Nc1ccc(C(F)(F)F)cc1 | – | – | 18µM | – | – | ?
CC(C)CC(=O)Nc1ccc2oc(-c3cccc(Cl)c3)nc2c1 | · | · | · | · | – | ·
CCCCCSc1nc2sc3c(c2c(=O)n1-c1ccc(OC)cc1)CCN(C(C)=O)C3 | · | · | 26µM | · | ? | ?
COC(=O)C(C)(Cc1ccccc1)CC(C)(CC1(C)CC(C)(C(=O)OC)OC1=O)C(=O)OC (stereo not drawn) | · | · | · | · | – | ·
O=S(=O)(c1ccc(NC(=S)N/N=C/c2ccc(N3CCOCC3)cc2)cc1)N1CCOCC1 | – | – | 3.7µM | – | – | 4.1µM
O=C(CSc1nc2ccccc2c(=O)n1Cc1ccco1)c1ccc(F)cc1 | ? | – | 23µM | – | – | 12µM
COc1cc(=O)n2c(c1C(=O)NCc1ccco1)CCN(Cc1ccc(F)cc1Cl)CC2 | · | · | 2.91µM | · | – | 0.206µM
C[C@H]1CCC(=O)N([C@H](CC#N)Cc2ccccc2)CC1 | – | – | – | – | – | –
Cc1ccc(NC(=O)C(=O)NCC(c2cccnc2)N2CCN(Cc3ccccc3)CC2)cc1Cl (stereo not drawn) | · | · | 7.31µM | · | – | 10.3µM
O=C(Cn1nc(Cc2cccnc2)c2ccccc2c1=O)N1CCN(c2ccc(F)cc2)CC1 | · | · | 23.1µM | · | – | ?
COc1ccc(S(=O)(=O)N2CCCC2CNC(=O)C(=O)NCc2ccc(C)cc2)cc1 (stereo not drawn) | – | – | 16µM | – | – | ?
O=C(Cn1cnc2cc([N+](=O)[O-])ccc2c1=O)Nc1ccc(Br)cc1 | – | – | – | – | – | –
Cc1cc(NC(=O)c2c(F)cccc2Cl)n(-c2nc3ccccc3[nH]2)n1 | ? | ? | 23µM | – | – | ?
COc1ccc2[nH]c(C)c(CCN(Cc3cccs3)C(=S)Nc3ccc(F)cc3)c2c1 | – | – | ? | – | · | ?
